Source: the supplement of paper PMC6522484
± gives the standard deviation of the averaged measurements.

Test system: DLD1
Assay: cell viability (CellTiter-Glo) relative to plate median (fraction of plate median); higher = more viable cells
Conditions: 5 µM; treatment time 24 h; reporter: 7TFP
Procedure, shortened: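 Luminescence, normalised well by well to the plate median, is tabulated as a mean of independent replicates. There were two replicates, run on colorectal cancer lines stably transduced with lentiviral TCF/Wnt firefly luciferase reporters and dosed with library compounds at a final 5 µM for 24 h. Readouts were firefly luciferase or CellTiterGlo on parallel plates.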

Structure (SMILES) | cell viability
CC[n+]1c(-c2ccccc2)c2cc(N)ccc2c2ccc(N)cc21 | 1.1 ± 0.014
C=CCCCCCCCCCCCC(O)CC(O)COC(C)=O (configuration not stated) | 0.995 ± 0.0071
CN(C)CCC(c1ccc(Br)cc1)c1ccccn1 (configuration not stated) | 0.931 ± 0.15
C[C@]12CCC(=O)C=C1CC[C@@H]1[C@@H]2C(=O)C[C@@]2(C)[C@H]1CC[C@]2(O)C(=O)CO | 0.888 ± 0.14
CC(C)(S)[C@@H](N)C(=O)O | 0.991 ± 0.027
CO/N=C(\C(=O)N[C@@H]1C(=O)N2C(C(=O)OCOC(=O)C(C)(C)C)=C(/C=C\c3scnc3C)CS[C@H]12)c1csc(N)n1 | 1.025 ± 0.0071
Nc1ccc(S(=O)(=O)Nc2ccccn2)cc1 | 0.971 ± 0.11
CCOC(=O)C1=C(C)NC(C)=C(C(=O)OC)C1c1cccc([N+](=O)[O-])c1 (configuration not stated) | 0.964 ± 0.03
O=C1O[C@H]([C@@H](O)CO)C(O)=C1O | 0.983 ± 0.024
CC1(C)CC[C@]2(C(=O)O)CC[C@]3(C)C(=CC[C@@H]4[C@@]5(C)CC[C@H](O)C(C)(C)[C@@H]5[C@H](O)C[C@]43C)[C@@H]2C1 | 0.946 ± 0.076
CC(=O)CC(c1ccccc1)c1c(O)c2ccccc2oc1=O (configuration not stated) | 1.02 ± 0.056
C=CCCCCCCCCC(=O)[O-].C=CCCCCCCCCC(=O)[O-].[Zn+2] | 0.996 ± 0.049
